Experiment in all cases: Primary qHTS to identify gynecologic anti-cancer compounds using libraries of approved drugs and bioactive compounds (AID 1345084); also: nearly all actives have a fitted effect of over 55% in size
What all share (conditions): Gynecologic cancer cell panel viability, ATPlite luminescence, 48 h; series mostly up to 57.5 µM

One assay concerns OV90. The method, boiled down:
(§1)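 Five-point cytotoxicity, 48 h drug exposure at 37 C, 5% CO2, on cells seeded 16 h beforehand. ATP content read by ATPlite luminescence.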

The next assay deals with PA-1. The method, boiled down:
as §1

For the next assay, the system named is SKOV3. The method, boiled down: as §1
For a further assay, the system named is Tov-21-G. The gist of the method:
as §1

A further assay relates to Tov112D. The gist of the method:
as §1

Inconclusive results are not listed. Active and inactive are the calls of the source. Calls follow the shape of the dose curve; as a rule, active = well fitted cell-killing curve with a large enough effect; inconclusive = small, poorly fitted or top-dose-only effect, or effect the other way; inactive = flat fitted curve, though single readings scatter.
Potency is read from the fitted curve at half-maximal effect.

Consider `Cc1cc(C(=O)Cn2cc(C#N)ccc2=O)c(C)n1Cc1ccccc1`, for which the Potency entry in the assay with OV90, in the assay with PA-1, in the assay on SKOV3, in the assay with Tov-21-G and with Tov112D was “inactive” throughout.

In the case of `CCC(C)/C=C(C)/C=C/C1=CC2=C(Cl)C(=O)C(C)(OC(C)=O)C(=O)C2(O)C(OC)O1` (configuration not stated), the Potency result in the assay on OV90, with PA-1, in the assay with SKOV3, with Tov-21-G and in the assay with Tov112D was “inactive” in each case.

With `COc1ccc(Sc2ccc(NC(=O)c3ccccc3Cl)cc2C#N)cc1`, the Potency result in the assay with OV90, with PA-1, in the assay with SKOV3, in the assay with Tov-21-G and in the assay on Tov112D was “inactive” each time.

Take `CC1(NC(=O)c2ccc(C#Cc3cccc(F)c3)cn2)COC1`: the Potency result in the assay with OV90, in the assay with PA-1, with SKOV3, with Tov-21-G and in the assay on Tov112D was “inactive” each time.

On to `C/C=C(\C)C(=O)OC1C[C@@]2(COC(C)=O)O[C@H]2/C=C\[C@@]2(C)O[C@@H]2[C@H]2OC(=O)C(COC(C)=O)=C12` (some centres not stated), for which the Potency entry in the assay on OV90, with PA-1, in the assay with Tov-21-G and with Tov112D was “inactive” throughout.

Regarding `C[C@H]1CO[C@@H]2Cn3cc(C(=O)NCc4ccc(F)cc4F)c(=O)c(O)c3C(=O)N12`, the Potency entry in the assay on OV90, in the assay on PA-1, with SKOV3 and in the assay with Tov112D was “inactive” each time.

Take `Cn1sc(=O)n(Cc2ccccc2)c1=O`: the Potency entry with OV90, in the assay on PA-1, in the assay with SKOV3 and with Tov112D was “inactive” throughout.

Consider `C/C1=C\[C@@H](C)C[C@@H](C)[C@@H](Cc2cnco2)OC(=O)/C(C)=C/[C@@H](C)C[C@@H](C)[C@@H](Cc2cnco2)OC1=O`, for which the Potency result in the assay on OV90, in the assay with PA-1 and with Tov-21-G was “inactive” in each case.

In the case of `C=C1C(=O)O[C@@H]2[C@H]1CC(=O)[C@H](C)[C@@](O)(C(=O)/C=C/C)[C@H]2OC(=O)C(C)CC` (some centres not stated), the Potency entry with OV90 was “inactive”. In addition, the figures for the Potency in the assay with PA-1 and in the assay with Tov-21-G were 11.2 µM (active) and 12.6 µM (active), respectively.

As for `COc1ccc(NC(=O)c2ccc(-c3ccc(C(=N)N)cc3C)cc2)cc1N1CCN(C)CC1`, the Potency result with OV90, in the assay with PA-1, with Tov-21-G and in the assay on Tov112D was “inactive” throughout.

Consider `CC1OC2OC(=O)C3(C)CC4C5(CO5)C5=CC(=O)OC(C)(C)C5=CC(=O)C4(C)C(C1=O)C23` (configuration not stated), for which the Potency result in the assay with OV90, in the assay on PA-1, in the assay with SKOV3 and with Tov112D was “inactive” throughout.

With `CN(C)CCOC(C)(c1ccccc1)c1ccc(Cl)cc1` (configuration not stated), the Potency result with OV90, with PA-1, with Tov-21-G and in the assay with Tov112D was “inactive” each time.

For `CC[C@@H](C)Nc1cc(C(=O)NC2CC3CC[C@@H](C2)N3c2ccc(C(=O)C3CC3)cn2)c(C)cc1C(N)=O` (some centres not stated), the Potency in the assay with OV90 is 0.316 µM (active); with PA-1 it was 0.316 µM (active); in the assay on Tov-21-G it was 0.398 µM (active).

As to `CC(C)(C)Sc1c(CC(C)(C)C(=O)O)n(Cc2ccc(Cl)cc2)c2ccc(OCc3ccc4ccccc4n3)cc12`, the Potency entry with OV90, in the assay on PA-1, with Tov-21-G and with Tov112D was “inactive” in each case.

As to `CCOc1cc(C(C)(C)C)ccc1C1=N[C@@](C)(c2ccc(Cl)cc2)[C@@](C)(c2ccc(Cl)cc2)N1C(=O)N1CCN(CC(=O)N2CCOCC2)CC1`, the Potency entry in the assay on OV90, in the assay on SKOV3 and in the assay on Tov112D was “inactive” throughout. Also, in the assay with PA-1, the Potency is 10 µM (active).

Regarding `C=C1C(=O)O[C@@H]2C[C@H](C)[C@@H]3CC(=O)[C@H](O)[C@@]3(C)C[C@H]12`, the Potency result in the assay on OV90, in the assay on SKOV3 and in the assay with Tov112D was “inactive” throughout. Also, the Potency in the assay on PA-1 is 25.1 µM (active).

For the compound `O=C(Nc1cccnc1)c1cc(-c2ccnc(F)c2)ccc1OCc1ccccc1`, the Potency entry with OV90, in the assay on PA-1, in the assay on Tov-21-G and in the assay on Tov112D was “inactive” in each case.

As for `NS(=O)(=O)Nc1ncnc(OCCOc2ncc(Br)cn2)c1-c1ccc(Br)cc1`, the Potency result in the assay with OV90, in the assay on PA-1, in the assay with Tov-21-G and in the assay with Tov112D was “inactive” each time.

As for `Cc1cccc(CC(=O)N2CCc3c2ccc(-c2cn(C)c4ncnc(N)c24)c3F)n1`, the Potency entry in the assay on OV90, in the assay with PA-1, in the assay on Tov-21-G and in the assay on Tov112D was “inactive” in each case.

Values taken from PubChem BioAssay (NCATS).
